Screen size: about 1,300 compounds; about 10 (0.8%) were called active. What follows is part of a selection rich in actives, with near analogues and random picks from the rest. Unmarked numbers belong to inactive results. How the calls were made is not given here.
These compounds were tested against Chaperone protein DnaK (Escherichia coli (strain K12)) (UniProt P0A6Y8) (assay: E. coli DnaK chaperone inhibitors, primary screen, luminescence, E. coli K12 (AID 547;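 further: tested at 10 µM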)). Settings: DnaK chaperone assay, luminescence read-out; hits give low values.

Row | Structure (SMILES) | luminescence
1 | N[C@@H](CCl)C(=O)O | 2.4e+06 cps
2 | CCN(CCCl)Cc1ccccc1Br | 2.7e+06 cps
3 | NC(Cc1cc(O)c(O)cc1O)C(=O)O (stereo not given) | 1.2e+06 cps (active)
4 | C[N+](C)(C)CC(=O)O | 2.7e+06 cps
5 | C[C@]12CC[C@H]3[C@@H](CCC4C[C@H](O)CC[C@@]43C)[C@@H]1CC[C@@H]2O (stereo not given in full) | 2.6e+06 cps
6 | CN(N=O)c1ccc(O)c(O)c1 | 951000 cps (active)
7 | NC(Cc1ccc(N(CCCl)CCCl)cc1)C(=O)O (stereo not given) | 2.5e+06 cps
8 | CN(N=O)c1cc(O)ccc1O | 2.3e+06 cps
9 | Oc1ccc2c3c1O[C@H]1c4[nH]c5ccccc5c4C[C@@]4(O)C(C2)N(CC2CC2)CCC314 (stereo not given in full) | 2.5e+06 cps
10 | CCCN(CCC)CCc1ccc(O)c(O)c1 | 2.6e+06 cps
